The subject of experiment [1] is XIP peptide (Xip251-270) binding. The experiment is described as follows: XIP fragment 251-270 binding compounds – biochemical, small-molecule microarray, fluorescence 635/667 nm, 0.1 µg/mL protein, primary screen (AID 1182). To be noted: fluorescent protein binding, 635 nm, higher = more signal, called active from +8 up or from −8 down.
The test system of experiment [2] is XIP peptide (Xip251-270). The experiment is described as follows: compounds binding XIP fragment 251-270 – biochemical, small-molecule microarray, fluorescence 635/667 nm, 0.5 µg/mL protein, primary screen (AID 1183). The settings on record: fluorescence 635 nm, higher = more signal.
Experiment [3] in a line: blood-stage malaria parasite viability loss – strain 3D7, DAPI fluorescence, 100 nL, primary screen (AID 1184).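 Note: parasites grown inside human red blood cells in medium with human serum.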 To be noted: P. falciparum 3D7 growth, 3 d, higher = more signal.
Experiment [4] has as its target Homeobox protein Hox-A13 (Mus musculus) (UniProt Q62424). The experiment in a line: disruptors of Hoxa13 oligonucleotide interaction – biochemical, fluorescence polarization, labeled oligonucleotide, primary screen (AID 1185). The settings on record: Hoxa13:DNA binding, 15 min, higher = more signal, called active from +8 up or from −8 down.
Experiment [5] can be described thus: blockers of DNA damage checkpoint Chk1 activation – imaging, HeLa, hydroxyurea, phospho-Chk1 antibody, percent positive cells, primary screen (AID 1186). To be noted: hydroxyurea-induced phospho-Chk1 immunofluorescence imaging, higher = more signal.
Experiment [6] is described as follows: blockers of DNA damage checkpoint Chk1 activation – imaging, HeLa, hydroxyurea, phospho-Chk1 nuclear intensity, primary screen (AID 1187). The settings on record: hydroxyurea-induced phospho-Chk1 immunofluorescence imaging, higher = more signal.

Calls of active or inactive are those of the source. Unless noted, the rule behind the calls is not given here.

Chain of Homeobox protein Hox-A13 (Mus musculus) (Q62424 whole entry, looked up): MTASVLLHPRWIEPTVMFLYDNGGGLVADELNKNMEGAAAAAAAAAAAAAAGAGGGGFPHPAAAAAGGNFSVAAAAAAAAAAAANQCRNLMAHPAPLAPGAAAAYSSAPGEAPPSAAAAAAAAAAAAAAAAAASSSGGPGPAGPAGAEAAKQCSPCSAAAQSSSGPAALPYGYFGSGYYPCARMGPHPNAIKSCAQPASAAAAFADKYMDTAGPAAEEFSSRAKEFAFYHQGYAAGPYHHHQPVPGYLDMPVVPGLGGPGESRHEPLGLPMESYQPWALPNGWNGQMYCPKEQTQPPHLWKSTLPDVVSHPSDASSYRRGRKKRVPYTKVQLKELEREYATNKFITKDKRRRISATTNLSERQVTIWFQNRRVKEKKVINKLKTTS

For the molecule `COc1cc2c(cc1OC)CN(C(=O)[C@@H]1[C@H]3C(=O)O[C@H](c4ccccc4)[C@H](c4ccccc4)N3[C@H](c3ccc(O)cc3)[C@@]13C(=O)Nc1ccc(C#CC4=CCCCC4)cc13)CC2`, the composite z-score in experiment [1] was 0.715 (inactive); in experiment [2] it was 0.535. Besides, the z-score is -0.75 in experiment [3], 2.74 (inactive) in experiment [4], 0.0655 (inactive) in experiment [5] and 0.407 (inactive) in experiment [6].
As for `C=CCNC(=O)[C@@H]1[C@H]2C(=O)O[C@H](c3ccccc3)[C@H](c3ccccc3)N2[C@H](c2ccc(O)cc2)[C@@]12C(=O)Nc1ccc(C#CC3=CCCCC3)cc12`, the composite z-score in experiment [1] is 1.79 (inactive); in experiment [2], 0.716. Also, the z-score is 0.155 in experiment [3], 0.828 (inactive) in experiment [4], 0.0206 (inactive) in experiment [5] and -0.275 (inactive) in experiment [6].
As for `CS(=O)(=O)CCOC(=O)C1=CC(CCCO)=CC(C2CC2)N(Cc2sc3ccccc3c2Cl)C=C1C(=O)OCCS(C)(=O)=O` (stereo not given), the results for the composite z-score in experiment [1] and in experiment [2] were 1.05 (inactive) and 0.257, respectively. Moreover, the z-score in experiment [3] was -3.02; in experiment [4] it was -4.7 (inactive); in experiment [5], -0.207 (inactive); in experiment [6], -0.0474 (inactive).
On to `C=C(C(=O)CC[C@@H](OC(=O)c1cccnc1)c1cccc(OCCO)c1)C(C)C`, for which the composite z-score in experiment [1] was -0.0726 (inactive); in experiment [2], 0.61. Besides, the z-score in experiment [3] is -2.56; in experiment [4] it was -3.51 (inactive); in experiment [5] it was -0.361 (inactive); in experiment [6], 0.519 (inactive).
Take `CCCCC(=C=CC[C@H](O)c1cccc(OCCO)c1)C[C@H](O)c1cc(Cl)cc(Cl)c1O`: the composite z-score in experiment [1] is 0.878 (inactive); in experiment [2], 0.592. For the same molecule, the z-score is -1.16 in experiment [3], -4.28 (inactive) in experiment [4], -0.755 (inactive) in experiment [5] and 0.0773 (inactive) in experiment [6].
As for `CCCCCCc1nc(Cc2cc(OC)c(OC)c(OC)c2)c(C)c2c1[Si](C(C)C)(C(C)C)OC2`, the composite z-score is -0.814 (inactive) in experiment [1] and 0.0092 in experiment [2]. In addition, the z-score was -2.76 in experiment [3], -1.45 (inactive) in experiment [4], -0.817 (inactive) in experiment [5] and -0.386 (inactive) in experiment [6].
In the case of `COCCCNC(=O)[C@@]1(Cc2ccccc2I)c2ccccc2C(=O)N(Cc2ccccc2OC)[C@H]1c1ccc(CO)cc1`, the composite z-score in experiment [1] is 1.02 (inactive); in experiment [2], 0.0714. Also, the z-score in experiment [3] was -1.07; in experiment [4], -4.88 (inactive); in experiment [5], -0.14 (inactive); in experiment [6] it was 0.04 (inactive).
Take `[N-]=[N+]=NCc1ccccc1[C@H]1OC(c2ccc(OCCCO)cc2)=N[C@@]1(Cc1ccccc1N=[N+]=[N-])C(=O)O`: the composite z-score in experiment [1] is 0.107 (inactive); in experiment [2], 0.76. Further, the z-score in experiment [3] is 0.58; in experiment [4], -4.41 (inactive); in experiment [5], -0.0666 (inactive); in experiment [6], 0.194 (inactive).
On to `C=CC[C@H](O)c1ccc(O)c(F)c1`, for which the composite z-score was -0.51 (inactive) in experiment [1] and 0.0085 in experiment [2]. Further, the z-score in experiment [3] was -0.418; in experiment [4] it was -1.51 (inactive); in experiment [5], -0.316 (inactive); in experiment [6], -0.264 (inactive).
Consider `O=C1OC[C@@H](c2ccccc2)n2cc(/C=C/c3ccccc3)cc21`, for which the figures for the composite z-score in experiment [1] and in experiment [2] were 0.623 (inactive) and 0.505, respectively. In addition, the z-score in experiment [3] is -0.0812; in experiment [4], 0.816 (inactive); in experiment [5] it was -0.481 (inactive); in experiment [6], -0.268 (inactive).
On to `COCCOC(=O)N1C(=O)[C@@]2(c3cc(C#CCNC(N)=O)ccc31)[C@H](C(N)=O)[C@H]1C(=O)O[C@H](c3ccccc3)[C@H](c3ccccc3)N1[C@@H]2c1ccc(O)cc1`, for which the composite z-score in experiment [1] was 0.201 (inactive); in experiment [2], -0.532. Also, the z-score in experiment [3] is 1.75; in experiment [4] it was -3.48 (inactive); in experiment [5] it was 0.319 (inactive); in experiment [6], 0.888 (inactive).
For `C=C[C@H](OC)[C@@H](O)c1ccc(OC)c(O)c1`, the composite z-score in experiment [1] is -1.51 (inactive); in experiment [2] it was 1.1. The z-score in experiment [3] was -0.874; in experiment [4], -1.36 (inactive); in experiment [5] it was 0.171 (inactive); in experiment [6], 0.705 (inactive).
As for `O=C(N1CCOCC1)[C@]1(CCS(=O)(=O)c2ccccc2)N=C(c2ccc(OCCCO)cc2)O[C@@H]1c1ccccc1`, the composite z-score is 1.24 (inactive) in experiment [1] and 0.717 in experiment [2]. Besides, the z-score in experiment [3] was -2.21; in experiment [4], -4.54 (inactive); in experiment [5] it was -0.141 (inactive); in experiment [6] it was 0.0352 (inactive).
`COc1ccc(-c2cc3c(c(CCc4ccccc4)n2)[Si](C(C)C)(C(C)C)O[C@H]3c2ccccc2)cn1`: the composite z-score in experiment [1] is -0.269 (inactive); in experiment [2], -0.179. Moreover, the z-score in experiment [3] was -1.41; in experiment [4], -1.35 (inactive); in experiment [5], -0.0745 (inactive); in experiment [6], -0.194 (inactive).
`C=CCNC(=O)[C@@H]1[C@H]2C(=O)O[C@H](c3ccccc3)[C@H](c3ccccc3)N2[C@H](c2ccc(OCCO)cc2)[C@@]12C(=O)Nc1ccc(C#CC3=CCCCC3)cc12`: the composite z-score in experiment [1] was 1.45 (inactive); in experiment [2], 0.799. The z-score in experiment [3] was -1.39; in experiment [4], 1.89 (inactive); in experiment [5], 0.269 (inactive); in experiment [6] it was 0.273 (inactive).

The values are drawn from PubChem BioAssay.
